The values that follow come from PubChem BioAssay.

Assay [1] in a line: viability loss with induced miR-34 in A549 – imaging, A549 dox-inducible miR-34, nuclei and caspase counts, primary screen (AID 1347080;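 active = compounds whose cell count with miR-34 switched on is under 0.7 times the count with it off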). The settings on record: A549 miR-34 inducible, Hoechst nuclei count, 48 h.
A short description of assay [2]: viability loss in pontine glioma line – cell-based, SU-DIPG-XIII, MIPE5.0, CellTiter-Glo, qHTS, dose response (AID 1347064; cut-off not given, nearly all actives have AC50 up to about 23 µM;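 as to AC50: cells exposed to compound for 48 hours before the viability read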). The following applies: CellTiter-Glo ATP luminescence. A general note: ATP-based viability assays read luminescence as a measure of living cells.
Assay [3] in a line: viability loss in pontine glioma line – cell-based, SU-DIPG-XXV, MIPE5.0, CellTiter-Glo, qHTS, dose response (AID 1347065; cut-off not given, nearly all actives have AC50 up to about 26 µM;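 also: cells exposed to compound for 48 hours before ATP readout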). The settings on record: CellTiter-Glo ATP luminescence.
A short description of assay [4]: JHH-DIPG-1 glioma cell viability, MIPE5.0 library, CellTiter-Glo luminescence, qHTS (AID 1347067; cut-off not given, nearly all actives have AC50 up to about 26 µM;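 also: cells exposed to compound for 48 hours before readout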). The following applies: JHH-DIPG-1 glioma viability, CellTiter-Glo ATP luminescence.
Assay [5] in a line: growth inhibition of DIPG cells – cell-based, MIPE5.0 library, qHTS (AID 1347068; cut-off not given, nearly all actives have IC50 up to about 30 µM). The settings on record: SU-DIPG-XXV viability. A general note: Quantitative high-throughput screening tests each substance at several concentrations.
The nature of assay [6]: viability loss in pontine glioma line – cell-based, SU-DIPG-IV, MIPE4.0, CellTiter-Glo, qHTS, dose response (AID 1347063; cut-off not given, nearly all actives have AC50 up to about 30 µM;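 also: compound exposure lasted 48 hours before the viability readout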). The following applies: CellTiter-Glo ATP luminescence.
A short description of assay [7]: MELAS cybrid and Rieske KO viability enhancers – cell-based, MELAS cybrids, Rieske KO mouse fibroblasts, CellTiter-Glo, primary screen (AID 1508586;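 active = mean z-score across replicates of 1.96 or higher in either the MELAS or the Rieske mutant cell line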;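 also: z relative to plate mean and SD of compound and empty wells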). The following applies: low glucose.
Assay [8] can be described thus: drug combination growth inhibition, ovarian cancer – cell-based, oncology-focused library, rucaparib conditional, profiling panel (AID 1508598). The settings on record: patient-derived ovarian cancer cells, CellTiter-Glo viability, 144 h, stronger effect = lower value.
[9] abbreviates: measured here: relative caspase fold change +Dox/-Dox.
The mark [10] stands for this setting: measured here: total cells with miR-34 induction, stronger effect = lower value.
Setting [11] is: measured here: total cells without miR-34 induction.
Setting [12] is: stronger effect = lower value, cell number ratio, induced over uninduced.

Inconclusive results are not listed. Activity calls are given as the source filed them.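 The calls were made as follows, unless noted: active = normalized viability below 100% at a tested concentration; inactive = the rest.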

As usually defined, the AC50 is the concentration at which the activity in the assay is half-maximal. The viability is a read-out of living cells in per cent, often relative to untreated cells.

`CCCCCCC(=O)O[C@H]1CC[C@H]2[C@@H]3C[C@H](O)C4=CC(=O)CC[C@]4(C)[C@H]3CC[C@]12C`: the fold change in assay [1] (stronger effect = lower value) was 0.966 (inactive); in assay [1] (setting [9]), 1.11. For the same compound, the cell count in assay [1] (setting [10]) amounted to 5330; in assay [1] (setting [11]), 5520.
For the compound `CC(C)[C@]1(O)[C@@H](OC(=O)c2ccc[nH]2)[C@@]2(O)[C@@]3(C)C[C@]4(O)O[C@@]5([C@H](O)[C@@H](C)CC[C@]35O)[C@@]2(O)C41C`, the figures for the fold change in assay [1] (stronger effect = lower value) and in assay [1] (setting [9]) were 0.925 (inactive) and 1.12, respectively. Besides, the cell count in assay [1] (setting [10]) was found to be 5510; in assay [1] (setting [11]) it was 5960.
With `CCCCCCC(C)(C)c1cc(O)c2c(c1)OC(C)(C)C1CC=C(CO)C[C@H]21` (stereo not given in full), the AC50 in assay [2] is 9.34 µM (active); in assay [3], 7.42 µM (active); in assay [4], 7.42 µM (active).
`c1cc2ccsc2c(N2CCNCC2)n1`: the figures for the fold change in assay [1] (setting [12]) and in assay [1] (setting [9]) were 0.937 (inactive) and 0.656, respectively. Moreover, the cell count in assay [1] (setting [10]) is 5170; in assay [1] (setting [11]), 5520.
`CC(=O)N1N=C(c2ccc(N)cc2)c2cc3c(cc2C[C@H]1C)OCO3`: the compound was called inactive in assay [2], in assay [3], in assay [4] and in assay [5].
Consider `O=S(=O)(CC1CS1)c1ccc(Oc2ccccc2)cc1` (stereo not given), for which the values for the AC50 in assay [6] and in assay [4] were 20.9 µM (active) and 23.5 µM (active), respectively. Also, in assay [5], the compound was called inactive. The fold change in assay [1] (setting [12]) is 0.961 (inactive); in assay [1] (setting [9]) it was 0.577. Moreover, the cell count in assay [1] (setting [10]) was 8270; in assay [1] (setting [11]) it was 8600. Further, the z-score in assay [7] (MELAS cybrid survival, CellTiter-Glo 48 h, stronger effect = higher value) was -0.354 (inactive); in assay [7] (Rieske KO mouse fibroblast survival, CellTiter-Glo 72 h) it was -1.56. Besides, the viability in assay [8] (at 0.000305 µM, OCI-C5x cells, with rucaparib 10 µM, 100% = cells with rucaparib alone) is 114% (inactive); in assay [8] (at 0.000305 µM, OCI-C5x cells, without rucaparib), 110% (inactive); in assay [8] (at 0.000305 µM, OCI-P5x cells, with rucaparib 20 µM, 100% = cells with rucaparib alone), 95.3% (active); in assay [8] (at 0.000305 µM, OCI-P5x cells, without rucaparib) it was 95.4% (active); in assay [8] (at 0.00122 µM, OCI-C5x cells, with rucaparib 10 µM, 100% = cells with rucaparib alone), 112% (inactive); in assay [8] (at 0.00122 µM, OCI-C5x cells, without rucaparib) it was 111% (inactive). The viability in assay [8] (at 0.00122 µM, OCI-P5x cells, with rucaparib 20 µM, 100% = cells with rucaparib alone) is 98.5% (active); in assay [8] (at 0.00122 µM, OCI-P5x cells, without rucaparib), 92.4% (active); in assay [8] (at 0.00488 µM, OCI-C5x cells, with rucaparib 10 µM, 100% = cells with rucaparib alone), 121% (inactive); in assay [8] (at 0.00488 µM, OCI-C5x cells, without rucaparib), 102% (inactive); in assay [8] (at 0.00488 µM, OCI-P5x cells, with rucaparib 20 µM, 100% = cells with rucaparib alone), 89.9% (active); in assay [8] (at 0.00488 µM, OCI-P5x cells, without rucaparib), 97.6% (active). Besides, the viability in assay [8] (at 0.0195 µM, OCI-C5x cells, with rucaparib 10 µM, 100% = cells with rucaparib alone) is 122% (inactive); in assay [8] (at 0.0195 µM, OCI-C5x cells, without rucaparib), 112% (inactive); in assay [8] (at 0.0195 µM, OCI-P5x cells, with rucaparib 20 µM, 100% = cells with rucaparib alone) it was 91% (active); in assay [8] (at 0.0195 µM, OCI-P5x cells, without rucaparib) it was 94.3% (active); in assay [8] (at 0.0781 µM, OCI-C5x cells, with rucaparib 10 µM, 100% = cells with rucaparib alone) it was 121% (inactive); in assay [8] (at 0.0781 µM, OCI-C5x cells, without rucaparib), 102% (inactive). Also, the viability in assay [8] (at 0.0781 µM, OCI-P5x cells, with rucaparib 20 µM, 100% = cells with rucaparib alone) is 85.3% (active); in assay [8] (at 0.0781 µM, OCI-P5x cells, without rucaparib) it was 91.2% (active); in assay [8] (at 0.313 µM, OCI-C5x cells, with rucaparib 10 µM, 100% = cells with rucaparib alone), 120% (inactive); in assay [8] (at 0.313 µM, OCI-C5x cells, without rucaparib), 101% (inactive); in assay [8] (at 0.313 µM, OCI-P5x cells, with rucaparib 20 µM, 100% = cells with rucaparib alone) it was 84.7% (active); in assay [8] (at 0.313 µM, OCI-P5x cells, without rucaparib) it was 93.5% (active). The viability was 117% (inactive) in assay [8] (at 1.25 µM, OCI-C5x cells, with rucaparib 10 µM, 100% = cells with rucaparib alone); 111% (inactive) in assay [8] (at 1.25 µM, OCI-C5x cells, without rucaparib); 79% (active) in assay [8] (at 1.25 µM, OCI-P5x cells, with rucaparib 20 µM, 100% = cells with rucaparib alone); 82.1% (active) in assay [8] (at 1.25 µM, OCI-P5x cells, without rucaparib); 108% (inactive) in assay [8] (at 5 µM, OCI-C5x cells, with rucaparib 10 µM, 100% = cells with rucaparib alone); 110% (inactive) in assay [8] (at 5 µM, OCI-C5x cells, without rucaparib). Also, the viability in assay [8] (at 5 µM, OCI-P5x cells, with rucaparib 20 µM, 100% = cells with rucaparib alone) is 80.3% (active); in assay [8] (at 5 µM, OCI-P5x cells, without rucaparib) it was 81.4% (active).
